# Assay results as given in PubChem BioAssay AID463173 (ICCB-Longwood Screening Facility, Harvard Medical School, 2010).
# The campaign covered roughly 52,000 compounds. About 1,700 (3.3%) were called active. Cut-off read from the data, not from the text of the source: active = survival mostly below about 52% (no sharp cut-off); inactive = mostly above about 56%. What follows is part of a selection rich in actives, with near analogues and random picks from the rest.
# Test system: Wild type
# Experiment: growth inhibition of S. aureus wild type versus tarO mutant, primary screen, teichoic acid synthesis inhibitors, RN4220, OD600 (AID 463173)
# Conditions: S. aureus RN4220 wild type/DeltatarO growth, OD600, 18 h, active compounds read low, screened at 18.75 µg/mL (by protocol)
row,Compound,survival
1,CCOC(=O)c1[nH]c2c(c1Cc1ccccc1C)C(=O)CC(c1ccccc1)C2 (configuration not stated),95% (inactive)
2,CCOC(=O)c1cc(-c2ccccc2)n(-c2cccc(C(=O)Nc3ccc(OCC)cc3)c2)c1C,10% (active)
3,CCOC(=O)c1ccc(NC(=O)c2cnc3c(-c4ccc(F)cc4)c(C)nn3c2C)cc1,120% (inactive)
4,O=C(CSc1nc2cc(C(=O)NC3CCCC3)ccc2c(=O)n1CC1CCCO1)c1ccc(F)cc1 (configuration not stated),70% (inactive)
5,COc1ccccc1C(=O)Nc1ccc(OCc2cc(=O)n3ccc(C)cc3n2)cc1,85% (inactive)
6,CCOc1ccc(NC(=O)c2ccc(F)c(S(=O)(=O)N(CC)Cc3ccccc3)c2)cc1,77% (inactive)
7,O=C(COCc1cc(-c2cccs2)on1)N1CCN(c2cccc(Cl)c2)CC1,10% (active)
8,CCN(C(=O)Cn1ncc2c(=O)oc3ccc(C)cc3c21)c1cc(OC)ccc1OC,86% (inactive)
9,Cc1cccc(NC(=O)c2cc3c([nH]c2=O)CC(c2ccccc2)CC3=O)c1 (configuration not stated),-3% (active)
10,C=CCn1c(C(=O)OCC)cc2oc(C)cc21,111% (inactive)
11,CCn1c2c(c(=O)n3ncc(C(=O)Nc4ccc(C(=O)OC)cc4)c13)CN(Cc1ccc(OC)cc1)CC2,55% (inactive)
12,COc1ccc(-c2nc(CCNC(=O)c3cccs3)cs2)cc1OC,159% (inactive)
13,Cc1ccc2nc(Cl)c3cc(C(=O)N(C)C4CCCCC4)sc3c2c1,35% (inactive)
14,CCCNC(=O)Cn1nc(-c2ccc(F)cc2)c2cnc3ccc(F)cc3c21,82% (inactive)
15,COc1nc(C)c(/C=C/C(=O)N(C(=O)NC2CCCCC2)C2CCCCC2)c(OC)n1,101% (inactive)
16,CCOC(=O)c1c(C)[nH]c(C)c1S(=O)(=O)N1CCC(C(=O)Nc2ccc(OCC)cc2)CC1,-3% (active)
17,CCCc1nc2ccccc2n1CC(O)COc1ccccc1 (configuration not stated),103% (inactive)
18,CCc1noc(-c2ccc(N3CCC(C)CC3)c([N+](=O)[O-])c2)n1,93% (inactive)
19,Cc1cc(Br)cc2c1N(Cc1ccccc1OC(C)C)C(=O)C2=O,26% (active)
20,Cc1ccccc1CSCc1ccc(C(=O)NCCc2ccccc2)o1,77% (inactive)
21,COc1ccccc1CNC(=O)c1cccn1-c1nnc(N2CCCC2)s1,81% (inactive)

row,Compound,survival
1,COc1cc(CNc2ccc3c(c2)ncn3C(C)C)cc(OC)c1OC,66% (inactive)
2,Cc1oc(-c2ccccc2)nc1Cn1c(=O)cc(-c2ccccc2)c2c(C)nn(C)c21,76% (inactive)
3,CCC(=O)NCC1(c2ccccc2)CCCC1,102% (inactive)
4,COc1ccc(-c2cc(C(=O)Oc3ccc(Br)cc3)c3ccccc3n2)cc1,63% (inactive)
5,Cc1oc(-c2ccc(Cl)cc2)nc1CN1CCCC(C(=O)NCCc2ccc(Cl)cc2)C1 (configuration not stated),86% (inactive)
6,CCOc1cc(CNc2ccc(O)cc2)cc(Br)c1OCc1ccccc1,-5% (active)
7,O=c1nc2sc3ccccc3n2c(=O)n1-c1ccc(Cl)c(Cl)c1,27% (inactive)
8,Cc1ccccc1Cn1c(=O)n(CCCCC(=O)NCCc2ccccc2)c(=O)c2ccccc21,103% (inactive)
9,O=C(COCc1cc(-c2ccco2)on1)Nc1cccc(Cl)c1Cl,0% (active)
10,CNC(=O)CSc1ncnc2sc3c(c12)CCCC3,104% (inactive)
11,COc1ccc(C2c3c(n(C)c4ccccc34)C(=O)N2CC(=O)Nc2ccc(F)cc2)cc1 (configuration not stated),81% (inactive)
12,CCSc1ncc(Cl)c(C(=O)Nc2ccc(S(=O)(=O)N(C)c3ccccc3)cc2)n1,84% (inactive)
13,CCc1ccc(C2c3c(-c4ccccc4O)n[nH]c3C(=O)N2Cc2cccnc2)cc1 (configuration not stated),71% (inactive)
14,O=c1cc(-c2ccc(F)cc2)nc(SCc2nc(-c3ccc(Cl)cc3)no2)[nH]1,88% (inactive)
15,Cc1cc(-c2ccccc2)n2nc(-c3ccccc3)cc2n1,-2% (active)
16,Cc1cc(C)cc(NC(=O)Cc2c(C(=O)O)c(C)cn2C)c1,47% (inactive)
17,COc1ccc(CNS(=O)(=O)c2ccc(C(=O)N(C)C)s2)cc1,87% (inactive)
18,O=C(NCc1ccccc1)c1nc(S(=O)(=O)Cc2ccccc2)ncc1Cl,42% (inactive)
19,Cc1ccc(CN2C(=O)CN(C3CCC(C)CC3)C(=O)C2c2ccc(F)cc2)cc1 (configuration not stated),119% (inactive)
20,Cc1nn(-c2ccccc2)c2sc(C(=O)Nc3cccc(Br)c3)cc12,36% (inactive)
21,O=C(O)C1CCN(C(=O)c2ccc(-c3ccccc3)cc2)CC1,116% (inactive)

row,Compound,survival
1,CCOc1ccc(C2=C(C(=O)CC)Sc3nncn3N2C(=O)CC)cc1,-1% (active)
2,Cc1ccccc1CNC(=O)C1CCN(c2nn3cc(-c4ccc(F)cc4)nc3s2)CC1,66% (inactive)
3,CCOc1ccc(NC(=O)C(=O)NCCc2sc(-c3ccc(C)cc3)nc2C)cc1,55% (inactive)
4,CCc1ccc(NC(=O)Cn2nnc(C(=O)NCc3ccco3)c2N)cc1,94% (inactive)
5,Cc1ccc(NC(=O)CCc2c(C)nc3nc(C)nn3c2C)c(Cl)c1,70% (inactive)
6,CC(=O)C1=C(c2ccc(C)cc2)N(C(C)=O)n2c(nnc2-c2ccccc2)S1,134% (inactive)
7,COc1ccc(OC)c(NC(=O)CSc2ccnc(=O)[nH]2)c1,80% (inactive)
8,COc1ccc(-n2cc(-c3ccccc3)nc2SCC(=O)Nc2ccccc2)cc1Cl,71% (inactive)
9,CCOc1ccc(Nc2nn(-c3ccc(OC(F)(F)F)cc3)nc2C(C)=O)cc1,123% (inactive)
10,CCc1ccc(NC(=O)N(Cc2cn(CC)c3ccccc23)C2CCCCC2)cc1,0% (active)
11,Oc1ccc(NCc2ccc(OCc3ccccc3)cc2)cc1,87% (inactive)
12,CCOC(=O)c1c(NC(=O)c2cc(OCC)c(OCC)c(OCC)c2)sc2c1CCCCC2,83% (inactive)
13,CCn1c(CNc2cccc(Cl)c2)nnc1SCc1ccccc1,105% (inactive)
14,Cc1cccc(NC(=O)CN2C(=O)C(c3ccc(F)cc3)=NC23CCCCCC3)c1C,73% (inactive)
15,Cc1ccc(NC(=O)CN2C(=O)c3ccccc3Sc3ccc(C(=O)N4CCOCC4)cc32)c(Cl)c1,-6% (active)
16,COC(=O)C1=C(c2ccccc2)c2ccccc2S(=O)(=O)N1CC(=O)Nc1cc(C)ccc1C,77% (inactive)
17,CCc1ccc(-c2nc(CN3CCCC(C(=O)N4CCN(c5cc(Cl)ccc5C)CC4)C3)c(C)o2)cc1 (configuration not stated),84% (inactive)
18,Cc1ccccc1OCC(O)Cn1c(=N)n(CCN2CCCCC2)c2ccccc21 (configuration not stated),76% (inactive)
19,Cc1ccc(Cc2nc3ccccc3nc2SCC(=O)N2CCC(C)CC2)cc1,77% (inactive)
20,CCOCCc1nn2c(=O)cc(COC(=O)c3ccco3)nc2s1,85% (inactive)
